According to PubChem BioAssay (Tox21):
Records with an inconclusive call do not appear. Calls of active or inactive are those of the source. Unless noted, calls follow the shape of the dose curve; as a rule, active = well fitted curve in the direction sought with a large enough effect in the repeat runs; inconclusive = weak or mixed curves; inactive = no such curve, though single readings can be large; an effect the other way counts as inactive or inconclusive.

How the values were obtained:
[1] = qHTS assay to identify small molecule antagonists of the vitamin D receptor (VDR) signaling pathway - cell viability counter screen (AID 743225); also: nearly all actives have a fitted effect of over 50% in size
Outline: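 Read-out: CellTiter-Glo luminescence measured 30 min after reagent addition at room temperature. Cells were VDR-bla HEK 293T exposed 16 h at 37C, 5% CO2, to compound with 3 nM final calcitriol agonist.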

[2] = qHTS assay to identify small molecule agonists of the NFkB signaling pathway - cell viability counter screen (AID 1159515; calls by dose curve; also: series mostly up to about 61 µM; nearly all actives have a fitted effect of over 55% in size)
Outline: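 Parallel cytotoxicity counter screen in ME-180 cells carrying an NFkB-response-element beta-lactamase reporter, 2,000 cells/well. Compound exposure lasted 5 hr at 37 C, 5% CO2. Cell viability was quantified by CellTiter-Glo luminescence.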

[3] = qHTS assay to identify small molecule agonists of the endoplasmic reticulum stress response signaling pathway (AID 1159516; active = well fitted activation curve with a large enough effect in the signal ratio in the repeat runs, not every such curve was filed as active; the % refers to the signal ratio)
Outline: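 Using a HeLa line with an ESRE-driven beta-lactamase gene, agonist activity was measured by FRET substrate fluorescence (460 and 530 nm emission) after cells were treated with compounds for 5 hr at 37 C and 5% CO2.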

[4] = qHTS assay to identify small molecule agonists of the endoplasmic reticulum stress response signaling pathway - cell viability counter screen (AID 1159517; calls by dose curve;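 also: HeLa cells carrying an ER stress response element beta-lactamase reporter; series mostly up to about 61 µM; nearly all actives have a fitted effect of over 50% in size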)
Outline: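 Steps: seed 1,500 ESRE-bla HeLa cells per well; incubate overnight at 37 C, 5% CO2; add compounds in DMSO for 5 hr; run FRET substrate 2 hr RT; add CellTiter-Glo, wait 30 min, read luminescence.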

[5] = qHTS assay to identify small molecule antagonists of the retinoid-related orphan receptor gamma (ROR-gamma) signaling pathway - cell viability counter screen (AID 1159520); also: nearly all actives have a fitted effect of over 50% in size
Outline: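 Tet-on ROR gamma CHO cells were given compounds for 2 hr, then doxycycline hyclate at 1 uM final, and incubated 16 hr at 37 C. Viability was measured as ATP content by CellTiter-Glo luminescence.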

[6] = molecular target: Nuclear receptor ROR-gamma (Homo sapiens) (UniProt P51449); assay: qHTS assay to identify small molecule antagonists of the retinoid-related orphan receptor gamma (ROR-gamma) signaling pathway (AID 1159521;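 also: CHO cells with doxycycline inducible ROR-gamma driving an RORE luciferase reporter; top concentration of the series differs between compounds; nearly all actives have a fitted effect of over 50% in size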)
Outline: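 CHO Tet-on RORγ, RORE-luc reporter. Cpd 2 h pre-incubation, then dox hyclate 1 uM final, 16 h, 37 C/5% CO2. ONE-Glo luminescence; decrease = antagonist.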

[7] = qHTS assay to identify small molecule agonists of the AP-1 signaling pathway - cell viability counter screen (AID 1159525; calls by dose curve; also: nearly all actives have a fitted effect of over 55% in size)
Outline: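 Same-well cytotoxicity counter screen of the Tox21 10K library in ME-180 cells. The readout is ATP-dependent luminescence after 5 h compound treatment. Data are normalised to DMSO and tetra n-octyl ammonium bromide controls.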

[8] = qHTS assay to identify small molecule agonists of the AP-1 signaling pathway (AID 1159526; calls by dose curve)
[9] = qHTS assay to identify small molecule agonists of the RXR signaling pathway - cell viability counter screen (AID 1159529)
Outline: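 HEK 293T RXRa-bla cells, 2% CS-FBS; 5 h settle; cpd 16 h 37 C, 5% CO2; CellTiter-Glo 30 min RT, luminescence. Tetraoctyl ammonium bromide as positive control.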

[10] = qHTS assay to identify small molecule antagonists of the retinoid acid receptor (RAR) signaling pathway - cell viability counter screen (AID 1159551); also: nearly all actives have a fitted effect of over 35% in size
Outline: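 ATP-based viability, C3RL4 cells, 6 h at 37 C with 1 uM final retinol co-added after compound; luminescence read 30 min post CellTiter-Glo, RT.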

[11] = qHTS assay to identify small molecule antagonists of the retinoic acid receptor (RAR) signaling pathway (AID 1159552; also: nearly all actives have a fitted effect of over 50% in size)
Outline: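 Cells of the C3RL4 line were seeded, incubated overnight, then dosed with compounds in DMSO followed immediately by retinol (1 uM final). Six hours later luciferase detection reagent went in; signal was measured after 30 min at RT.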

[12] = qHTS assay to identify small molecule agonists of the retinoic acid receptor (RAR) signaling pathway (AID 1159553)
Outline: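 Quantitative high-throughput format: the Tox21 10K library was tested on C3RL4 RARE-luciferase cells for 6 hr at 37 C and 5% CO2, with luminescence measured after a 30 min room-temperature reagent step.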

[13] = qHTS assay to identify small molecule antagonists of the estrogen related receptor (ERR) signaling pathway from Tox21 library - cell viability counter screen (AID 1224834); also: nearly all actives have a fitted effect of over 30% in size
Outline: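 Compounds in DMSO were pinned onto ERR cells that had been incubated for 6 h, and the plates were held at 37 C for 17.5 h. CellTiter-Fluor reagent was then added and fluorescence was measured after 30 min.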

[14] = molecular target: Luciferin 4-monooxygenase (Photinus pyralis) (UniProt P08659); assay: qHTS assay to identify small molecule inhibitors of firefly luciferase (AID 1224835); also: series mostly up to about 120 µM; nearly all actives have a fitted effect of over 25% in size
Outline: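 Biochemical qHTS: compounds run as interplate titrations against purified firefly enzyme, with D-luciferin and ATP each at its KM concentration. Light output recorded by CCD imaging.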

[15] = qHTS assay to identify small molecule antagonists of the constitutive androstane receptor (CAR) signaling pathway - cell viability counter screen (AID 1224837); also: series mostly up to about 92 µM; nearly all actives have a fitted effect of over 45% in size
Outline: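 Cells are seeded, rested 4 hr at 37 C/5% CO2, dosed with compound (15-point series) and 50 nM CITCO, incubated a further 23 hr, and then CellTiter-Fluor reagent is added before fluorescence is read. The line is HepG2 with stable hCAR and CYP2B6-2.2kb.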

[16] = molecular target: Nuclear receptor subfamily 1 group I member 3 (Homo sapiens) (UniProt Q14994); assay: qHTS assay to identify small molecule antagonists of the constitutive androstane receptor (CAR) signaling pathway (AID 1224838);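 also: HepG2 cells stably expressing hCAR with CYP2B6 luciferase reporter stimulated by CITCO; nearly all actives have a fitted effect of over 40% in size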
Outline: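 Luminescence from a CYP2B6-2.2kb promoter reporter in hCAR-expressing HepG2 cells reflects CAR signaling. Cells received compounds at 15 concentrations and 50 nM CITCO (final), then incubated 24 h at 37 C/5% CO2.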

[17] = molecular target: Nuclear receptor subfamily 1 group I member 3 (Homo sapiens) (UniProt Q14994); assay: qHTS assay to identify small molecule agonists of the constitutive androstane receptor (CAR) signaling pathway (AID 1224839);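 also: HepG2 cells stably carrying human CAR and a CYP2B6 luciferase reporter; series mostly up to about 92 µM; nearly all actives have a fitted effect of over 15% in size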
Outline: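 HepG2-CYP2B6-hCAR cells, 2500/well, 4 h pre-incubation; compounds 15 conc.; PK11195 0.75 uM final; 24 h, 37 C/5% CO2; ONE-Glo luciferase read.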

[18] = qHTS assay to identify small molecule antagonists of the estrogen related receptor signaling pathway with the pleiotropic PPARgamma coactivator (PGC) from Tox21 10K library - cell viability counter screen (AID 1224840; active = well fitted cell-killing curve with a large enough effect in the repeat runs, not every such curve was filed as active; also: nearly all actives have a fitted effect of over 40% in size)
Outline: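 Cell viability is measured by CellTiter-Fluor fluorescence in PGC/ERR cells that receive compounds after a 6-hour attachment period and are then incubated 17.5 hours at 37 C.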

[19] = qHTS assay to identify small molecule agonists of the constitutive androstane receptor (CAR) signaling pathway - cell viability counter screen (AID 1224836); also: series mostly up to about 92 µM; nearly all actives have a fitted effect of over 45% in size
Outline: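 HepG2-CYP2B6-hCAR, 2500 cells/well, 4 h pre-incubation; cpd 15 conc + PK11195 0.75 uM final; 23 h, 37 C/5% CO2; CellTiter-Fluor, fluorescence.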

[20] = molecular target: Retinoic acid receptor RXR-alpha (Homo sapiens) (UniProt P19793); assay: qHTS assay to identify small molecule agonists of the RXR signaling pathway (AID 1159527; calls by dose curve; also: nearly all actives have a fitted effect of over 35% in size)
Outline: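 Read-out: beta-lactamase FRET ratio (405 nm excitation, 460 and 530 nm emission) after 2 hr substrate loading at room temperature. Cells were RXR-alpha-UAS-bla HEK 293T treated with compounds for 16 hr in 2% charcoal-stripped FBS medium.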

Measured: Potency

Nuclear receptor subfamily 1 group I member 3 (Homo sapiens), sequence (Q14994 whole entry, looked up): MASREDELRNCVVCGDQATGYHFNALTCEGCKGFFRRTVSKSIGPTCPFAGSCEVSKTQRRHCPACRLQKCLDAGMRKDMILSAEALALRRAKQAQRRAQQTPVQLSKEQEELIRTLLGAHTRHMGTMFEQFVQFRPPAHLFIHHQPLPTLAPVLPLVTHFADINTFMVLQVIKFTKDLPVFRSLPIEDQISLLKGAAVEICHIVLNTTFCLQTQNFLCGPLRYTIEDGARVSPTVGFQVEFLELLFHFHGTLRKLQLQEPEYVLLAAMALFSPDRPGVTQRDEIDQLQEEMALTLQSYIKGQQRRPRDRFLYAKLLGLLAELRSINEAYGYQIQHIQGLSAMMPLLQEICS
Luciferin 4-monooxygenase (Photinus pyralis), sequence (P08659 whole entry, looked up): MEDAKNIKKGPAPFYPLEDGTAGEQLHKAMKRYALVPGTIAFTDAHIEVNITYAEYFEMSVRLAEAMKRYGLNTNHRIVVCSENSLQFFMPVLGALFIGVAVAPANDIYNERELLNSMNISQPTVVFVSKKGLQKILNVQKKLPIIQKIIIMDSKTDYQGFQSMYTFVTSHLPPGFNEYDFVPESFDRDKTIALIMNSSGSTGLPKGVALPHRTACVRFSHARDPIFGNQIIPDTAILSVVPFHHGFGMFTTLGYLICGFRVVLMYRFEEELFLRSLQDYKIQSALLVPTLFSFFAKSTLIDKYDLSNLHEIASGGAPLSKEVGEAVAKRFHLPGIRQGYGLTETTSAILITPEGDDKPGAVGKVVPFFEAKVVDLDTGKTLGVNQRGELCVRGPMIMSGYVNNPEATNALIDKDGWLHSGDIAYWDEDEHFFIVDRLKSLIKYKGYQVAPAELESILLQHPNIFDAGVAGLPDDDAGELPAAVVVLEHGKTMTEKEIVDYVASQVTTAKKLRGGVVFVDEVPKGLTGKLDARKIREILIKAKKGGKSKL
Retinoic acid receptor RXR-alpha (Homo sapiens), sequence (P19793 whole entry, looked up): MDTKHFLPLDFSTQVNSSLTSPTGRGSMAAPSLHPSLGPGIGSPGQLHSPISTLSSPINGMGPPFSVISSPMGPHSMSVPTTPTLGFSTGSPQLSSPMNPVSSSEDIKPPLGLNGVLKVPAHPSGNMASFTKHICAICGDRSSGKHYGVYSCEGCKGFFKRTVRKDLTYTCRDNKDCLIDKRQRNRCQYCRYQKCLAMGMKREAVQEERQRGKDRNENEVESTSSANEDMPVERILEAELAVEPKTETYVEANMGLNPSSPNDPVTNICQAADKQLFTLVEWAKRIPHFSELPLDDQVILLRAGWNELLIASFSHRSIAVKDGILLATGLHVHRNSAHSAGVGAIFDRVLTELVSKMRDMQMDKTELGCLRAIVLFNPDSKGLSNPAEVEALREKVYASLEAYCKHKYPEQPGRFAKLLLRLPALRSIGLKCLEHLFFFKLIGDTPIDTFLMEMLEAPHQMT

CCCCCCCCS(=O)(=O)O
not listed: [19] | [20]
inactive: all other assays above

CC(CC(=O)Cl)CC(C)(C)C (centres undefined)
not listed: [16] | [17] | [20]
inactive: all other assays above

CCCCCCCCCCCCCC(=O)OCC
not listed: [12] | [17] | [20]
inactive: all other assays above

CCCC(=O)C(CC)Sc1ccoc1C (centres undefined)
not listed: [1] | [20]
inactive: all other assays above

Cc1ccc(Br)cc1
not listed: [20]
inactive: all other assays above

O=C(O)CCC(=O)Nc1ccc(S(=O)(=O)Nc2nccs2)cc1
not listed: [17] | [20]
inactive: all other assays above

O=C(O)Cc1c(Cl)ccc(Cl)c1Cl
not listed: [3] | [12]
inactive: all other assays above

O=C(CCBr)N1CCN(C(=O)CCBr)CC1
not listed: [3] | [12] | [16] | [17]
inactive: all other assays above

CC/C=C/CCCCCCCCCCOC(C)=O
not listed: [3] | [11]
inactive: all other assays above

CCO/C=C1\N=C(c2ccccc2)OC1=O
not listed: [3] | [11] | [17]
inactive: all other assays above

CC(=O)c1c(C)cc(C(C)(C)C)cc1C
not listed: [3] | [20]
inactive: all other assays above
